# Source: PubChem (National Center for Advancing Translational Sciences (NCATS))
# Sampled rows, rich in hits. Any-hit rate of the full collection: about 12%.
# SARS PLpro yeast: qHTS of Yeast-based Assay for SARS-CoV PLP; Potency, µM (series often up to 32.9 µM), for inactives: at the highest dose activity, positive = growth rescue, hits mostly activators; 330,000 compounds, 0.19% hits; S. cerevisiae expressing SARS-CoV PLpro, growth rescue; calls by dose curve; also: 0% is about no effect; nearly all actives have a fitted effect of over 55% in size
# Pf growth 96h: Primary qHTS for delayed death inhibitors of the malarial parasite plastid, 96 hour incubation; P. falciparum luciferase reporter growth, 96 h; Potency, µM (highest dose often 28.7 µM), for the others: at the highest dose activity change, negative = inhibition, hits mostly inhibitors; 320,000 compounds, 6.9% hits; also: % is scaled to controls: 0 for no effect and ±100 for the full control effect
#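 Compounds incubated with erythrocytes infected by luciferase-expressing P. falciparum (2% hematocrit, 0.05% parasitemia final) for 96 hours, 37 C in 5% CO2. Growth inhibition scored as decreased luciferase luminescence.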
# Pf growth 48h: Primary qHTS for delayed death inhibitors of the malarial parasite plastid, 48 hour incubation | AID 504832, 2011 | Potency, µM (series often up to 28.7 µM), inactives show top-dose activity change, negative = inhibition, most hits filed as inhibitors | 310,000 compounds, 5.9% hits | P. falciparum luciferase growth in erythrocytes, 48 h; also: % is scaled to controls: 0 for no effect and ±100 for the full control effect
#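 Compounds are pin-transferred into medium, infected erythrocytes (2% hematocrit, 0.1% parasitemia final) are added, and plates sit one parasite generation at 37 C in 5% CO2. Detection reagent is then added and luminescence measured.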
# Sm TGR inh: qHTS Assay for the Inhibitors of Schistosoma Mansoni Peroxiredoxins; Schistosoma mansoni thioredoxin glutathione reductase (TGR), Q962Y6; purified TGR, DTNB reduction, TNB absorbance 405 nm; Potency, µM (highest dose often 114 µM), for inactives: at the top dose activity change, negative = inhibition, usual class: inhibitors; 360,000 compounds, 3% hits; also: % is scaled to controls: 0 for no effect and ±100 for the full control effect; nearly all actives have a fitted effect of over 60% in size
#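 TGR 20 nM + NADPH 100 uM (dispensed conc.), cpd preinc 15 min RT; start with NADPH (500 uM addition) then DTNB (15 mM addition). Kinetic TNB absorbance, 405 nm filter. Four-parameter Hill fit across titration.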
# The depositor's hits bear a star; ? = inconclusive; . = no result given. Unless noted, calls follow the shape of the dose curve; as a rule, active = well fitted curve in the direction sought with a large enough effect; inconclusive = small, poorly fitted or top-dose-only effect, or another doubt; inactive = no such curve, though single readings can be large; an effect the other way counts as inactive or inconclusive. Potency is read from the fitted curve at half-maximal effect.
SMILES,SARS PLpro yeast,Pf growth 96h,Pf growth 48h,Sm TGR inh
Clc1ccc(C2=Nn3c(nnc3-c3cccs3)SC2)cc1,10%,?,?,79µM*
Cc1ccc(-c2nc(N/N=C/c3ccncc3)c3ccccc3n2)cc1,12%,?,.,2%
Cc1nc(C)n(CC(C)C(=O)N2CCN(S(=O)(=O)c3ccc(Cl)cc3)CC2)n1 (stereo not drawn),-4%,1%,1%,103%
COC(=O)c1sccc1NC(=O)Nc1cccc(C)c1C,1%,4.1µM*,23%,11%
O=C(N/N=C/c1ccc(Cl)cc1Cl)c1ccncc1,-2%,35%,20%,-21%
Cc1ccc(Sc2ncccc2C(=O)NCc2cc([N+](=O)[O-])ccc2O)c(C)c1,-10%,?,-20%,?
Clc1cccc(-c2nc(-c3ccccn3)no2)c1,-6%,7.4µM*,-79%,2%
O=[N+]([O-])c1cc(/C=N/Nc2nc3ccccc3[nH]2)c(O)cc1O,16µM*,0%,2.1µM*,-14%
C=CCc1ccccc1OCC(O)CN1CCN(C(=O)OCC)CC1 (stereo not drawn),9%,?,?,40µM*
O=C(COc1ccc(F)cc1Cl)Nc1ccc(N2CCOCC2)cc1N1CCOCC1,-5%,?,9.3µM*,-21%
O=C(N/N=C/c1ccc2c(c1)OCO2)c1ccc(NC(=O)c2ccc(F)cc2)cc1,7%,-14%,2.3µM*,-13%
CCOc1ccc(NC(=O)NC(C)CC)cc1 (stereo not drawn),13%,9.3µM*,24%,-1%
Cc1ccc([N+](=O)[O-])cc1NC(=S)NC(=O)C(C)(C)C,-9%,-4%,17%,45µM*
CC(C)(C)CN1CCNC(=O)C1CC(=O)NCCc1ccccc1F (stereo not drawn),0%,2%,-14%,50µM*
CCn1cc(C(=O)NCCCN(C)C)c(=O)c2cc(F)c(N3CCN(C)CC3)cc21,5%,-9%,?,-1%
CCC(C)(C)NC(=O)C(c1cccc(OC)c1OC)N(Cc1ccccc1)C(=O)CCC(=O)Nc1cc(C)on1 (stereo not drawn),-1%,21%,?,2%
CC1C(c2ccccc2)N(C)C(c2ccccc2)CC1(O)c1ccc(F)cc1 (stereo not drawn),-4%,20%,?,9%
N#Cc1ccccc1NC(=O)C(=O)NCC(c1cccnc1)N1CCc2ccccc21 (stereo not drawn),.,.,.,6%
CC(C)(C)CN1CCNC(=O)C1CC(=O)NCCc1cnn(-c2ccccc2)c1 (stereo not drawn),-2%,1%,0%,?
Cc1ccccc1-c1noc(-c2ccccc2C(=O)NCc2ccco2)n1,-1%,-17%,-12%,13µM*
CCOC(=O)c1cnc2c(ccc3ccccc32)c1Nc1ccc(N(C)C)cc1,.,.,.,6%
COC(=O)c1sccc1NC(=S)Nc1ccccc1,-4%,86%,0%,?
COc1cccc(NC(=O)CN(C)C(=O)C23CC4CC(CC(Cl)(C4)C2)C3)c1,4%,?,?,0%
COc1ccc(CNC(=O)CN2CCN(S(=O)(=O)c3cc(Br)ccc3Br)CC2)cc1OC,-5%,?,10µM*,-2%
Cc1ccc(-c2csc(NC(=O)C[n+]3cc(-c4ccccc4)n4c3CCC4)n2)cc1,-3%,?,?,-11%
SMILES,SARS PLpro yeast,Pf growth 96h,Pf growth 48h,Sm TGR inh
Brc1ccc(/C=N/Nc2nncc(-c3ccccc3)n2)o1,1%,?,-18%,-5%
COc1cc2c(cc1OC)CN(Cc1cc(=O)oc3cc(C)c(C)cc13)CC2,-5%,?,?,-7%
CC(=O)OCC1=C(C(=O)O)N2C(=O)C(NC(=O)c3ccc(COc4c(C)cccc4Cl)o3)C2SC1 (stereo not drawn),2%,?,21%,20µM*
CCCc1cc(C(=O)Nc2ccccc2C(=O)OC)no1,-2%,12µM*,4%,3%
CCC(C(=O)N(C(C)C)C(C)C)c1ccccc1 (stereo not drawn),0%,36%,52%,6%
Cc1cccc(Nc2nc(N)nc(CN3CCC(C(N)=O)CC3)n2)c1C,1%,.,-3%,2%
Nn1c(SCC(=O)NCC2CCCO2)nnc1-c1ccco1 (stereo not drawn),0%,.,.,.
CC(C)(O)C(Cl)(Cl)Cl,.,1.7µM*,2.7µM*,.
O=S(=O)(c1c(F)cccc1F)N1CCN(Cc2c(O)ccc3ccccc23)CC1,5%,-30%,?,2.2µM*
OC(CNC1CCCC1)COc1ccccc1Br (stereo not drawn),.,-97%,-102%,-2%
CCc1ccc(NC(=O)CC2C(=O)N(c3cccc(C)c3)C(=O)N2Cc2ccco2)cc1 (stereo not drawn),.,.,.,45µM*
Cc1ccc(Cl)cc1NC(=O)CSc1nc2c(c(=O)[nH]1)CN(Cc1ccccc1)CC2,.,.,.,2%
CCc1nnc(NC(=O)CN2CCN(Cc3ccc(C)cc3)CC2)s1,4%,9.3µM*,-12%,3%
